Screening results from PubChem BioAssay.
Hits are enriched below; roughly 9.3% of the tested compounds scored in any of these assays.
Rab9 promoter act – activates the Rab9 promoter | Huh7 Rab9 promoter-luciferase reporter, luminescence, 24 h | AID 485297 | Potency, µM (doses to about 9.22 µM), for the others: top-dose activation, negative = inhibition, actives largely listed as activators | 2.8% of 320,000 active; note: % of control where 0% means no effect; nearly all actives have a fitted effect of over 60% in size
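Quantitative HTS format; Huh7 Rab9-luciferase reporter cells (1500/well) receive compound 2 h post-plating, incubate 24 h at 37 °C, then get luciferase reagent for 10 min before luminescence reading.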
FLuc counter – counter-screen for miR-21 project: firefly luciferase inhibitors or activators. purified FLuc, Km substrates, luminescence inhibition. 6.9% of 360,000 active. Potency, µM (series often up to 57.5 µM), inactives show at the highest dose activity change, negative = inhibition, usual class: inhibitors. AID 588342. P08659;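 note: plate controls were vehicle for no effect and reference inhibitor for full effect; nearly all actives have a fitted effect of over 55% in size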
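Purified P. pyralis luciferase, 10 nM final, with Km-level 10 uM D-luciferin and 10 uM ATP in 50 mM Tris acetate pH 7.5, 10 mM Mg acetate, 0.01% Tween-20, 0.05% BSA; 6-point qHTS titration about 60 µM downward; luminescence read.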
ELG1 genotox – genotoxicity induction in ELG1-luciferase HEK293T cells. HEK293T ELG1-luciferase reporter, luminescence, 16 h. 1.3% of 330,000 active. Potency, µM (titrated, usually from 46 µM), for the others: at the top dose activity change, positive = activation, usual class: activators; note: % of control where 0% means no effect; nearly all actives have a fitted effect of over 60% in size
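16 hr compound incubation (37 °C, 5% CO2) of HEK293T cells carrying luciferase-tagged ELG1; luciferase then measured by ONE-Glo luminescence after 30 min at RT.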
ELG1 DNA repair – blocks ELG1-dependent DNA repair in HEK293T cells. 2.3% of 330,000 active. Potency, µM (doses to about 46.1 µM), without a hit: top-dose activity change, negative = inhibition, most hits filed as inhibitors. HEK293T ELG1-luciferase reporter, luminescence, 16 h; DNA damage induced by 5-fluorouridine; note: % is set by controls: 0 for no effect and ±100 for the full control effect; nearly all actives have a fitted effect of over 55% in size
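Reporter activity after DNA damage by 5-fluorouridine is monitored. Compound-treated cells incubate 16 hr at 37 °C, then ONE-Glo is added for 30 min before luminescence reading.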
SMN2 splice enh – increases expression of the SMN2 splice variant | HEK293 SMN2-luciferase splicing reporter, luminescence, 30-36 h | Potency, µM (doses to about 46.1 µM), for the others: at the top dose activity change, positive = activation, hits mostly activators | 2.8% of 210,000 active; note: % of control where 0% means no effect; nearly all actives have a fitted effect of over 55% in size
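qHTS luciferase splicing reporter: luminescence rises when SMN2 exon 7 is included in transfected HEK293 cells. Compound exposure lasted 30-36 h at 37C, with 4.5 mM final sodium butyrate as control, followed by a ONE-Glo read.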
NPC1 promoter act – activates the NPC1 promoter | Huh7 NPC1 promoter luciferase reporter, 24 h | Potency, µM (highest dose often 9.22 µM), without a hit: at the top dose activation, actives largely listed as activators | 2.4% of 320,000 active; note: % of control where 0% means no effect; nearly all actives have a fitted effect of over 60% in size
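Luciferase expression driven by the NPC1 promoter was measured in stably transfected Huh7 cells after a 24 h compound incubation, using a luciferase reagent and a luminescence read.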
* = called active by the depositor; u = inconclusive; x = not tested or not shown; [ ] = remark or other dose. Calls come from the whole dose curve; as a rule, active = well fitted curve in the direction sought with a large enough effect; inconclusive = small, poorly fitted or top-dose-only effect, or another doubt; inactive = no such curve, though single readings can be large; an effect the other way counts as inactive or inconclusive. Potency is the fitted concentration of half-maximal effect.

SMILES	Rab9 promoter act	FLuc counter	ELG1 genotox	ELG1 DNA repair	SMN2 splice enh	NPC1 promoter act
COc1cccc(OCc2cc(C(=O)N(C)Cc3nc(C)cs3)no2)c1	2.2µM*	12µM*	12µM*	u	x	3.2µM*
COc1ccc(N(C)S(=O)(=O)c2cccc(C(=O)OCC(=O)N(C)c3ccccc3)c2)cc1	x	x	-9%	16µM*	x	x
CN(C)/C(Cn1cncn1)=C1/N=C(c2ccccc2)OC1=O	0%	-5%	7%	0%	x	-8%
COc1ccc(-c2coc3cc(OC4OC(CO)C(O)C(O)C4O)ccc3c2=O)cc1 (stereo unspecified)	1.6µM*	11µM*	8.2µM*	u	x	1.6µM*
CC(C)N(C(=O)CO/N=C/c1cccc([N+](=O)[O-])c1)C(C)C	1%	0%	-11%	0%	-22%	-6%
Cc1cccc(-n2ncc3c(N4CCCC(C)C4)ncnc32)c1 (stereo unspecified)	x	0.43µM*	x	x	x	x
O=C(NC1CCCCC1)c1ccc(CSc2nc3cccnc3n2Cc2ccccc2)cc1	x	-17%	x	x	x	x
Cc1ccc2nc(-c3ccc(SCC(=O)Nc4nc(C)cs4)nc3)[nH]c2c1	2.8µM*	0.54µM*	u	u	6.3µM*	3.5µM*
Cc1ccc(-n2c(C)cc(C(=O)NS(=O)(=O)c3ccc(C)cc3)c2C)cc1	-5%	2%	1%	u	20%	0%
CCOC(=O)c1cnn(-c2ncnc3sc(CC)cc23)c1N	3%	13µM*	4%	u	13%	-3%
CC(NS(=O)(=O)c1cccc(Cl)c1)C(=O)Nc1ccc(-c2nc3ccccc3s2)cc1 (stereo unspecified)	2.8µM*	17µM*	u	u	20µM*	u
COc1ccc(OC)c(CC(NC(C)=O)C(=O)NC2CCN(c3c(Cc4ccccc4)c(C)nc4ncnn34)CC2)c1 (stereo unspecified)	-7%	-11%	-4%	23µM*	-20%	0%
CC(C)(C)N1C(=O)c2ccccc2NC(=O)N1Cc1ccc(Br)cc1	-1%	3%	-2%	-2%	-6%	-2%
CS(=O)(=O)N(CC(N)=O)c1cccc(Br)c1	0%	4%	-2%	-1%	1%	-1%
CC(C)(C)c1ccc(C(=O)Nc2ccc(-c3nc4cc(Cl)ccc4o3)cc2)cc1	x	-1%	x	x	-12%	x
COCCCNCCCOc1ccc(C(C)(C)c2ccccc2)cc1	-3%	-2%	-7%	1%	u	1%
